Bioassay records: PubChem, National Center for Advancing Translational Sciences (NCATS)
Most compounds without a hit are left out; they make up all but 12% or so of the library.
Pf growth 96h: P. falciparum growth inhibition at 96 hours; Potency, µM (titrated, usually from 28.7 µM), for inactives: at the top dose activity change, negative = inhibition, actives largely listed as inhibitors; hit rate 6.9% among 320,000; P. falciparum luciferase reporter growth, 96 h; note: % is set by controls: 0 for no effect and ±100 for the full control effect
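P. falciparum expressing integrated firefly luciferase grown in erythrocytes (2% hematocrit, 0.05% parasitemia final) with compounds for 96 hours at 37 C, 5% CO2. Growth inhibition read as loss of luminescence after adding luciferase detection reagent.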
Pf growth 48h: inhibits P. falciparum growth in the first generation, 48 h. hit rate 5.9% among 310,000. AID 504832. Potency, µM (titrated, usually from 28.7 µM), inactives show at the highest dose activity change, negative = inhibition, usual class: inhibitors. P. falciparum luciferase growth in erythrocytes, 48 h; note: % is set by controls: 0 for no effect and ±100 for the full control effect
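Compounds are pin-transferred into medium, infected erythrocytes (2% hematocrit, 0.1% parasitemia final) are added, and plates sit one parasite generation at 37 C in 5% CO2. Detection reagent is then added and luminescence measured.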
Sm TGR block: inhibitors of Schistosoma mansoni thioredoxin glutathione reductase; purified TGR, DTNB reduction, TNB absorbance 405 nm; AID 485364; hit rate 3% among 360,000; Q962Y6; Potency, µM (doses to about 114 µM), for the others: at the top dose activity change, negative = inhibition, actives largely listed as inhibitors; note: % is set by controls: 0 for no effect and ±100 for the full control effect; nearly all actives have a fitted effect of over 60% in size
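Kinetic colorimetric format: TGR-catalysed, NADPH-driven DTNB reduction monitored via TNB absorbance. Enzyme dispensed at 20 nM; compound exposure 15 min at room temperature before reaction start.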
SARS PLpro yeast: blocks SARS-CoV papain-like protease in a yeast assay | S. cerevisiae expressing SARS-CoV PLpro, growth rescue | Potency, µM (series often up to 32.9 µM), inactives show at the highest dose activity, positive = growth rescue, actives largely listed as activators | hit rate 0.19% among 330,000; calls by dose curve; note: 0% is about no effect; nearly all actives have a fitted effect of over 55% in size
AmpC inh no detg: AmpC beta-lactamase inhibition without detergent; AmpC nitrocefin hydrolysis, absorbance 480 nm, 0.0001% Triton; Potency, µM (titrated, usually from 57.1 µM), for the others: top-dose activity change, negative = inhibition, actives largely listed as inhibitors; hit rate 0.52% among 330,000;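 note: plate controls were no compound for no effect and no enzyme for full effect; nearly all actives have a fitted effect of over 20% in size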
Target sequence (P00811 whole entry, looked up): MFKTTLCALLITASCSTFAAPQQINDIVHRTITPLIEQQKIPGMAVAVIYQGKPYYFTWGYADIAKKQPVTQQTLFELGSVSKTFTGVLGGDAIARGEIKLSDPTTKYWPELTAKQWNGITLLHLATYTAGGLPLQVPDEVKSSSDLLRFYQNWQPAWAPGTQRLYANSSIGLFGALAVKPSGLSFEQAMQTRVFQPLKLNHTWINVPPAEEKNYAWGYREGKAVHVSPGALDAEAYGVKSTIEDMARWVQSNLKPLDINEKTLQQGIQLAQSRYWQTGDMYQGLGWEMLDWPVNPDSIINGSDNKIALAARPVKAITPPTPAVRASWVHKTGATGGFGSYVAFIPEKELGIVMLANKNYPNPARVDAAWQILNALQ
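AmpC (5.3 nM in the dispensed reagent) in 20 mM phosphate pH 7.0 with 0.01% (detergent screen) or 0.0001% Triton X-100 was preincubated with compounds for 15 min at room temperature. Nitrocefin was then added from an 800 uM solution, and hydrolysis was followed at 480 nm.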
AmpC detergent: inhibitors of E. coli AmpC beta-lactamase with detergent. P00811. AmpC hydrolysis of nitrocefin, absorbance 480 nm, 0.01% Triton. Potency, µM (doses to about 114 µM), for the others: top-dose activity change, negative = inhibition, usual class: inhibitors. hit rate 0.041% among 370,000. AID 485294;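 note: 0% = no-compound wells and -100% = no-enzyme wells; nearly all actives have a fitted effect of over 25% in size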
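20 mM phosphate pH 7.0 + 0.01% (detergent screen) or 0.0001% Triton X-100; 5.3 nM AmpC reagent; cpd preinc 15 min RT; nitrocefin (800 uM stock) to start; A480 q20 s × 4 min; Activity was normalised to no-enzyme and no-compound control wells.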
* = called active by the depositor; i = inactive; ? = inconclusive; . = no result given. Unless noted, calls come from the whole dose curve; as a rule, active = well fitted curve in the direction sought with a large enough effect; inconclusive = small, poorly fitted or top-dose-only effect, or another doubt; inactive = no such curve, though single readings can be large; an effect the other way counts as inactive or inconclusive. Potency is the fitted concentration of half-maximal effect.

SMILES	Pf growth 96h	Pf growth 48h	Sm TGR block	SARS PLpro yeast	AmpC inh no detg	AmpC detergent
Cc1nc(=S)c2c([nH]1)-c1ccccc1CC21CCCCC1	?	?	17%	0%	-18%	6%
COc1cc(-c2ccc3sc(-c4ccsc4)c(C#CCO)c3c2)cc(OC)c1OC	?	12µM*	?	-1%	30%	-3%
CCOC(=O)c1c(NC(=O)CCc2ccc(CC)o2)sc(C)c1C	52%	3%	-2%	-17%	-19%	2%
Cc1cccc(OCCCC(=O)NCC(=O)Nc2cccc(C)c2C)c1	-18%	-22%	4%	-1%	46%	8%
COc1ccc(C2CC(c3ccccc3)=NN2c2ccccc2)c(C(=O)O)c1OC (stereo not drawn)	-12%	-17%	-13%	4%	-7%	-6%
COc1cc(NC(C)=O)ccc1NC(=O)c1cc2ccccc2o1	12µM*	3%	6%	12%	0%	-12%
O=C(CSc1nccn1C1CCCC1)Nc1ccccc1	.	.	10%	.	.	8%
CCCCCCn1c(COc2ccccc2F)nnc1SCC(=O)N1c2ccccc2NC(=O)C1(C)C	8.3µM*	13µM*	2%	9%	21%	-11%
Cc1cccc2c1N(CCOc1ccc(C(C)(C)C)cc1)C(=O)C2=O	23%	10µM*	-12%	-10%	-15%	-14%
FC(F)Oc1ccc(-c2c[n+]3c(n2-c2ccccc2)CCCCC3)cc1	?	?	-1%	0%	-5%	0%
CC(C)c1nc2scc(-c3ccc(Cl)cc3)c2c(=O)n1N	-12%	-4%	21%	-1%	-28%	0%
Cc1ccc2c(c1)C(c1ccc(F)cc1)N(C(=O)C(C)C)CC(=O)N2 (stereo not drawn)	.	.	3%	.	.	4%
CN(CC(=O)NCc1ccccc1)S(=O)(=O)c1ccc2c(c1)CCC(=O)N2	47%	-2%	-1%	3%	6%	-10%
COc1ccc(OC)c(NC(=O)COCc2cc(-c3ccco3)on2)c1	.	.	-2%	.	.	0%
CCOc1cccc2sc(NC(=O)c3ccc(Br)s3)nc12	7.4µM*	.	3%	3%	-39%	-7%
CN(CC(=O)Nc1ccc(S(=O)(=O)N2CCCC2)cc1)Cc1c(F)cccc1Cl	13µM*	-21%	-2%	-2%	3%	?
O=C(CCO)c1ccc(O)cc1	45%	8%	18µM*	0%	-29%	5%
CC(C)CCNC(=O)c1ccc(Cn2c(=O)c3cccn3c3cccnc32)cc1	.	.	2%	.	.	-1%
CCc1ccc2oc(C(=O)Nc3c(C)n(C)n(-c4ccccc4)c3=O)cc(=O)c2c1	.	.	0%	.	.	-1%
CCOc1ccc2nc(NC(=O)C3CCCN(S(=O)(=O)c4cccs4)C3)sc2c1 (stereo not drawn)	-14%	15µM*	6%	-6%	-43%	?
Cc1ccc(N2C(=O)C3C4C=CC(C4)C3C2=O)cc1C (stereo not drawn)	-27%	-11%	-4%	-3%	-15%	0%
CCc1ccc2[nH]c(=O)c(CN(CCN(CC)CC)C(=O)Nc3ccccc3OC)cc2c1	31%	15µM*	-15%	14%	59%	0%
COc1ccc(Cc2nnc(SCC(=O)N3CCCC(C)C3)o2)cc1 (stereo not drawn)	?	7.4µM*	.	0%	92%	1%
COc1cnc(-c2ccccn2)nc1Sc1ccc(Cl)cc1	1.7µM*	2.3µM*	7%	?	12%	-3%
CCCc1nnc(NC(=O)c2c(O)c3cccc4c3n(c2=O)CCC4)s1	?	-1%	18%	-5%	-11%	-6%
SMILES	Pf growth 96h	Pf growth 48h	Sm TGR block	SARS PLpro yeast	AmpC inh no detg	AmpC detergent
CC1CCN(CC2CCN(C(=O)Nc3ccc(Br)cc3F)CC2)CC1	.	.	-3%	.	.	-2%
O=C(NC(NC(=S)Nc1ccc(Cl)cc1)C(Cl)(Cl)Cl)c1ccco1 (stereo not drawn)	21%	10µM*	?	-10%	?	-7%
O=C(NCCc1ccccc1)c1ccc2c(c1)N(Cc1c(F)cccc1Cl)C(=O)CS2	.	.	-1%	.	.	-5%
Cc1ccccc1-c1nc(CS(=O)CC(=O)NCc2ccccn2)c(C)o1 (stereo not drawn)	-10%	-2%	?	-6%	10%	?
COc1ccc(N2CCN(c3ncnc4c3[nH]c3ccccc34)CC2)cc1	?	?	1%	.	.	-7%
CCCCn1nc(C(=O)Nc2ccc3c(c2)OCCO3)c2ccccc2c1=O	6.6µM*	?	8%	-9%	19%	4%
CCCOc1ccc(N2C(=O)CC(N3CCN(c4ccccc4OC)CC3)C2=O)cc1 (stereo not drawn)	-5%	.	50µM*	-37%	129%	?
CN(C)c1ccc(CN(C(=O)c2ccco2)C2CCS(=O)(=O)C2)cc1 (stereo not drawn)	5.2µM*	56%	-2%	8%	17%	-8%
O=C(N/N=C\c1c(O)ccc2ccccc12)c1ccc(O)cc1	65%	?	-9%	13µM*	-55%	-18%
COc1cc(C(=O)OCC(=O)NC(N)=O)cc(CN2C(=O)c3ccccc3C2=O)c1OC	-12%	.	2%	3%	-13%	-2%
COc1ccccc1/C=N/NC(=O)c1ccc(C)nc1	?	3%	-20%	0%	-7%	2%
Cc1ccc2oc(C(=O)N(C)Cc3ccc(C)o3)c(C)c2c1	?	14%	2.2µM*	-34%	19%	-9%
CN1CCOc2ccc(S(=O)(=O)N3CCN(S(=O)(=O)c4c(F)cccc4F)CC3)cc21	?	?	-4%	3%	-11%	-10%
O=C(CCN1CCOCC1)c1ccc2c(c1)OCCO2	16%	-8%	1.6µM*	-115%	-13%	?
COc1cccc(NC(=O)Cn2c(=O)n(CCc3ccccc3)c(=O)c3c4c(sc32)CN(C(C)=O)CC4)c1	.	.	0%	.	.	-9%
COc1ccc(S(=O)(=O)N2CCCCCC2)cc1N(C)S(=O)(=O)c1ccc(C)cc1	10µM*	-19%	5%	-18%	-5%	2%
Cc1cc(S(=O)(=O)N2CCN(c3ccccc3O)CC2)c(C)s1	?	.	-21%	-10%	-19%	?
CC(=O)c1cccc(S(=O)(=O)NC2CCCCCC2)c1	-10%	23%	-22%	14%	-31%	-4%
CC(=O)Nc1ccc(-n2c(CCC(=O)O)ccc2-c2ccc(Br)cc2)cc1	.	.	35µM*	.	.	7%
